From the supplement of paper PMC10849652
About 7,900 targets were measured; listed, in parts, are those with a hit and a random draw of the rest. About 0.6% of all pairs of compound and target were hits. Unmarked numbers belong to inactive results.

Tests used:
Assay in all cases: log2 fold change, soluble protein after heating vs DMSO (PISA); higher = thermal stabilisation; K562 cells, 10 uM, 30 min; active = over 0.2 and 3.5 SD of the protein, either way, in both replicates (recomputed)
[1] = compound: CC1=C(C=C(C=C1)NC(=O)C2=CC(=CC=C2)C(C)(C)C#N)NC3=CC4=C(C=C3)N=CN(C4=O)C
In short: (§1)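 K562 cells at 2×10^6 cells/mL were exposed to 10 μM compound for 30 min, then aliquots were heated for 3 min across 48°C-58°C, pooled, and extracted in PBS containing 0.5% NP-40 at 4°C. The supernatant after 21,000xg for 90 min was taken as soluble protein and measured by TMTpro 16plex LC-MS/MS with channel sums equalised. Thermal stability is reported relative to control samples, with values from duplicates. Fold changes are given on a log2 scale.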

[2] = compound: CC1=C(C=C(C=C1)NC(=O)C2=CC(=CC=C2)N(C)C)NC(=O)C3=CC=C(C=C3)O
In short: as §1

[3] = compound: CC1=CC=C(C=C1)SC2=C3C=C(SC3=CN=C2)C(=O)N
In short: as §1

[4] = compound: CC1=NC(=CC=C1)C2=C(N=C(N2)C(C)(C)C)C3=CC4=NC=CN=C4C=C3
In short: as §1

Nexturastat A = compound: CCCCN(Cc1ccc(C(=O)NO)cc1)C(=O)Nc1ccccc1 [Nexturastat A]
In short: as §1

[5] = compound: CCCS(=O)(=O)Nc1ccc(F)c(C(=O)c2c[nH]c3ncc(Cl)cc23)c1F
In short: as §1

barasertib = compound: CCN(CCCOc1ccc2c(Nc3cc(CC(=O)Nc4cccc(F)c4)[nH]n3)ncnc2c1)CCOP(=O)(O)O [barasertib]
In short: as §1

vemurafenib = compound: CCCS(=O)(=O)Nc1ccc(F)c(C(=O)c2c[nH]c3ncc(-c4ccc(Cl)cc4)cc23)c1F [vemurafenib]
In short: as §1

[6] = compound: CCCc1cc(C)[nH]c(=O)c1CNC(=O)c1cc(-c2ccnc(N3CCN(C)CC3)c2)cc2c1cnn2C(C)C
In short: as §1

givinostat = compound: CCN(CC)Cc1ccc2cc(COC(=O)Nc3ccc(C(=O)NO)cc3)ccc2c1 [givinostat]
In short: as §1

Sequence of UniProt O95857 (O95857 whole entry, looked up): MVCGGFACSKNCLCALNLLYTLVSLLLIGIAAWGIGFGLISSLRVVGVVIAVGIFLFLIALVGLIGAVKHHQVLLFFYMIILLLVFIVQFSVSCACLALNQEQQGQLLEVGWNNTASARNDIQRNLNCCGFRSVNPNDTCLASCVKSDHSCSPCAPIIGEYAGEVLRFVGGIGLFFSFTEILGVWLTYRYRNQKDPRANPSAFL
Sequence of UniProt Q7Z7N9 (Q7Z7N9 whole entry, looked up): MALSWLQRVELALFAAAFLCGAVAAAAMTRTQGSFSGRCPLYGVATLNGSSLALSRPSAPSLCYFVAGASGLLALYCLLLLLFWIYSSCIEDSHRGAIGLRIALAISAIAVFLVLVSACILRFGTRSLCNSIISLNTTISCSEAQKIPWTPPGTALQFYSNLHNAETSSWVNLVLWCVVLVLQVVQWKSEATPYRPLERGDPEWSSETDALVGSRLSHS
Sequence of UniProt Q96DX7 (Q96DX7 whole entry, looked up): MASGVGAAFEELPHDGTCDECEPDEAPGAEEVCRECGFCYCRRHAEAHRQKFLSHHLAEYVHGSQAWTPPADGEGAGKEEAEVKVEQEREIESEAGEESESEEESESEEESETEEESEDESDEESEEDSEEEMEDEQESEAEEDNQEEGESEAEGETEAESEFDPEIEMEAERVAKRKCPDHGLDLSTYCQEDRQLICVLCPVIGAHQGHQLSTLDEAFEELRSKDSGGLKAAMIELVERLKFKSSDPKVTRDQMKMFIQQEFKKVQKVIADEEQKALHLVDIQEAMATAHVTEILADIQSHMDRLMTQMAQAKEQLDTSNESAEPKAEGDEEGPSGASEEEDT
Sequence of UniProt Q8NEZ2 (Q8NEZ2 whole entry, looked up): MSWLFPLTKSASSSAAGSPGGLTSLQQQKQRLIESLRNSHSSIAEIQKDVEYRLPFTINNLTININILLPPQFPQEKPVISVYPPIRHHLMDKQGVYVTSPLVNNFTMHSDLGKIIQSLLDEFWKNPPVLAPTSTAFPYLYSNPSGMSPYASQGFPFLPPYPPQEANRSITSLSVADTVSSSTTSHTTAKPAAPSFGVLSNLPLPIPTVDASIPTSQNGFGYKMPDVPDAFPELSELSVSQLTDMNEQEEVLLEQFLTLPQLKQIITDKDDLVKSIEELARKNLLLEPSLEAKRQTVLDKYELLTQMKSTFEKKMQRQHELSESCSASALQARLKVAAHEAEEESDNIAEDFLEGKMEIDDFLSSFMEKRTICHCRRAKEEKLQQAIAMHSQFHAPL
Sequence of UniProt Q99986 (Q99986 whole entry, looked up): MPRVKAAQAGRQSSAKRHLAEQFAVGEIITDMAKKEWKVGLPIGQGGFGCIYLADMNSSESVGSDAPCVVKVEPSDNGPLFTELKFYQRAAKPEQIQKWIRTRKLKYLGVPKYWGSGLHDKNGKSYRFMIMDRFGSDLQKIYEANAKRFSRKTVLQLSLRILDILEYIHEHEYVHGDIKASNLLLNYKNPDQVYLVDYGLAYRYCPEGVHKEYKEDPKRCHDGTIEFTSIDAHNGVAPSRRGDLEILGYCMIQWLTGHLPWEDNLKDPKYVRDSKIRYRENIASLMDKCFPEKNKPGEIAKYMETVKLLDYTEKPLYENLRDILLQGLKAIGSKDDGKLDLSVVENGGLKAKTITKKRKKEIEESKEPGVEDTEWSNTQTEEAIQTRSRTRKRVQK
Sequence of UniProt Q5BJH2 (Q5BJH2 whole entry, looked up): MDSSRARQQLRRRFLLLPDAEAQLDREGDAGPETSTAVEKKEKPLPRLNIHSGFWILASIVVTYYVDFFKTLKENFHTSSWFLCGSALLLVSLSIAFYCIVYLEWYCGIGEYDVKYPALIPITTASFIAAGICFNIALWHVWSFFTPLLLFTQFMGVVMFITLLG
Sequence of UniProt Q9Y5Z9 (Q9Y5Z9 whole entry, looked up): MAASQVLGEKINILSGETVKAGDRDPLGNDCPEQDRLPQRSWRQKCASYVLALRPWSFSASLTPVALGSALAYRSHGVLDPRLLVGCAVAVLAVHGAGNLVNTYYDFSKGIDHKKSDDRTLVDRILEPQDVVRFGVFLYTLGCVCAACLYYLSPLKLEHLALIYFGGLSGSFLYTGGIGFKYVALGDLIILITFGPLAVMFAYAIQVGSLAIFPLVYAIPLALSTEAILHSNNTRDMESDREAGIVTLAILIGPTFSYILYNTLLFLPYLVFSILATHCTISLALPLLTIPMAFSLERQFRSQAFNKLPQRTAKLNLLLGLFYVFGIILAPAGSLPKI
Sequence of UniProt A3KMH1 (A3KMH1 whole entry, looked up): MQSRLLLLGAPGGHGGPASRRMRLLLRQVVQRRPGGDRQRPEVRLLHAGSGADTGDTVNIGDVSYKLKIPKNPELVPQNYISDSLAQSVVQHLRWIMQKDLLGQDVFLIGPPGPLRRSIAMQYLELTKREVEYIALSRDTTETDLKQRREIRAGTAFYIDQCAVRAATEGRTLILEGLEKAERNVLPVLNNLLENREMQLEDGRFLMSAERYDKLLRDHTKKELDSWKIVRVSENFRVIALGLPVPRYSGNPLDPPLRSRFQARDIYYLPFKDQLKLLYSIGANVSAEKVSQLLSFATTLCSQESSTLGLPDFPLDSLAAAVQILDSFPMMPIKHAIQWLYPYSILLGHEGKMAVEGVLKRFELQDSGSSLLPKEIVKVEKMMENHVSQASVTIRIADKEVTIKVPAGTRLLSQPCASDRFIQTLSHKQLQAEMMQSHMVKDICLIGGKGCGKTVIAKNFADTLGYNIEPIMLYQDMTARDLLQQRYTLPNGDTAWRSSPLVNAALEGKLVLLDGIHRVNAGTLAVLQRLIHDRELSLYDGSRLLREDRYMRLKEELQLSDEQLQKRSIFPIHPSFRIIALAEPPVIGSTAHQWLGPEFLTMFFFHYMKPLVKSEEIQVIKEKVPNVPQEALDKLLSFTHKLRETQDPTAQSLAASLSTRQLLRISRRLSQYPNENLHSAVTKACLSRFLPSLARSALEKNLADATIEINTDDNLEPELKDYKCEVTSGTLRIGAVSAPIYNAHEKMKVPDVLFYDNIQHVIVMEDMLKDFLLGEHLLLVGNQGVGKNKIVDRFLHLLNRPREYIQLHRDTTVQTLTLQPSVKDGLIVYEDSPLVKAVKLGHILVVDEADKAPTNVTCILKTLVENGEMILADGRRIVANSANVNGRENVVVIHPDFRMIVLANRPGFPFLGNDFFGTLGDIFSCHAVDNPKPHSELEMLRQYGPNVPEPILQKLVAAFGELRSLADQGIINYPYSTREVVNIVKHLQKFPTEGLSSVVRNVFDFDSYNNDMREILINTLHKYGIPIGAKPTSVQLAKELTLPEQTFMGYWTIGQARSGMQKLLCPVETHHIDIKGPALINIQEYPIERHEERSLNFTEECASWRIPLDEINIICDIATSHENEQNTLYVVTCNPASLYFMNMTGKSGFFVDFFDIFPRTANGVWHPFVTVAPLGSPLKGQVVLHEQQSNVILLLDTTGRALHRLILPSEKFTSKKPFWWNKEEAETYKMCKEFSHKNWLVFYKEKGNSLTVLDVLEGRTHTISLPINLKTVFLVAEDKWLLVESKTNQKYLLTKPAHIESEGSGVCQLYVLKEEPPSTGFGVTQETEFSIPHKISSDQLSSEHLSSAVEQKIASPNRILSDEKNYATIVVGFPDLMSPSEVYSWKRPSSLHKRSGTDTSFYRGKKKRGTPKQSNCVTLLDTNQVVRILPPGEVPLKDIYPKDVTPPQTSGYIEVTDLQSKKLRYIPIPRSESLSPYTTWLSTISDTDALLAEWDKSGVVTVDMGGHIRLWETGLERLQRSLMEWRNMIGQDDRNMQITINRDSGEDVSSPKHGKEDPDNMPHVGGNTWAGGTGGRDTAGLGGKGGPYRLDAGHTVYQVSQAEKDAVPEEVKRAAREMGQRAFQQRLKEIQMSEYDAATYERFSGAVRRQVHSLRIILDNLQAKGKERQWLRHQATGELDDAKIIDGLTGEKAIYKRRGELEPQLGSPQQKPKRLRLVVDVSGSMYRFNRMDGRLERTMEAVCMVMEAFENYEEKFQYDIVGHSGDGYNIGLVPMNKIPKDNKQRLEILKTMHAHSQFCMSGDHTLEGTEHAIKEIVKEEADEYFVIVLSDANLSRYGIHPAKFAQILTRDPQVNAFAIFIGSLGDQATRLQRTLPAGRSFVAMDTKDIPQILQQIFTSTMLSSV
Sequence of UniProt Q9H267 (Q9H267 whole entry, looked up): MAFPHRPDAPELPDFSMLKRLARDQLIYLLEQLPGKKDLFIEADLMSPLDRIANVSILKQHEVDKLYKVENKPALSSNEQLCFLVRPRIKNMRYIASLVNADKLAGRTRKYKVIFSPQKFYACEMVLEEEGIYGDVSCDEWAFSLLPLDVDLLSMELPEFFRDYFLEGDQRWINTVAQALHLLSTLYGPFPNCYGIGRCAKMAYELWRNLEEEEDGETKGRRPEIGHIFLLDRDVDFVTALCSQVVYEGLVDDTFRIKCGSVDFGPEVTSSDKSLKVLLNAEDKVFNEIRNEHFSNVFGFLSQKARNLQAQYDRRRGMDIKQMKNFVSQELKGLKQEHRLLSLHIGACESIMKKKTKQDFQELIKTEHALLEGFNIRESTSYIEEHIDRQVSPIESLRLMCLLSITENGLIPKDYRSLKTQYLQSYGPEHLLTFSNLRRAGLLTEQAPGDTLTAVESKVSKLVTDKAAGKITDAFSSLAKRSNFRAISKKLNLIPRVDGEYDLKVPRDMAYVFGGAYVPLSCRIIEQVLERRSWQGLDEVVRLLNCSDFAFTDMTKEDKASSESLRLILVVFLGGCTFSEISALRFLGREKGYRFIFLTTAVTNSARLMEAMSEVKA
Sequence of UniProt Q8N4H5 (Q8N4H5 whole entry, looked up): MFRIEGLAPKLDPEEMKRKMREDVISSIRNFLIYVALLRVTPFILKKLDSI
Sequence of UniProt Q99757 (Q99757 whole entry, looked up): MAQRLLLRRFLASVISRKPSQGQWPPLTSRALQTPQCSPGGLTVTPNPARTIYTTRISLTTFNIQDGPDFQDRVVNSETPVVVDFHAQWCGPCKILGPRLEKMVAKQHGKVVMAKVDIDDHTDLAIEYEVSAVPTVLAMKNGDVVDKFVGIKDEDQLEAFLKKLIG

Row | Target | log2 fold change [1] | log2 fold change [2] | log2 fold change [3] | log2 fold change [4] | log2 fold change (Nexturastat A) | log2 fold change [5] | log2 fold change (barasertib) | log2 fold change (vemurafenib) | log2 fold change [6] | log2 fold change (givinostat)
1 | UBE3B (UniProt Q7Z3V4) | 0.142 | 0.086 | -0.03 | 0.007 | 0.014 | -0.099 | -0.057 |  |  | 
2 | TTC4 (UniProt O95801) | 0.051 | -0.066 | 0.032 | 0.046 | 0.052 | 0.106 | 0.072 | 0.059 | 0.013 | -0.015
3 | USP9X (UniProt Q93008) | -0.015 | -0.02 | -0.009 | 0.023 | 0.015 | 0.075 | 0.043 | 0.019 | 0.007 | 0.025
4 | ULBP1 (UniProt Q9BZM6) | -0.088 | 0.023 | -0.014 |  | 0.428 (active) | 0.053 |  | 0.051 | 0 | 0.028
5 | TRMT2A (UniProt Q8IZ69) | 0.083 | -0.02 | -0.009 | 0.005 | 0.013 | -0.032 | -0.003 | 0.022 | 0.085 | -0.123
6 | UBA6 | 0.086 | -0.044 | 0.032 | 0.02 | -0.027 | 0.086 | 0.07 | 0.057 | 0.036 | 0.015
7 | TSC2 (UniProt P49815) | -0.09 | 0.004 | -0.076 | -0.139 | 0.173 | 0.098 | -0.015 |  | -0.036 | -0.043
8 | VPS11 (UniProt Q9H270) | 0.016 | -0.003 | 0.002 | 0.076 | 0.107 | 0.073 | 0.017 | 0.016 | 0.031 | -0.058
9 | TMEM223 (UniProt A0PJW6) | 0.034 | -0.001 | -0.026 | 0.058 | -0.13 | 0.055 | 0.041 | 0.084 | -0.128 | 0.002
10 | TRAPPC13 isoform 5 (UniProt A5PLN9) | 0.022 | 0.008 | 0.006 | 0.043 | 0.024 | 0.113 | 0.002 | 0.074 | 0.095 | 0.025
11 | TMEM128 (UniProt Q5BJH2) | -0.023 | -0.006 | -0.005 | -0.054 | 0.021 | 0.052 | -0.004 | -0.279 |  | 0.249
12 | TMEM161B (UniProt Q8NDZ6) | 0.003 | -0.012 | 0.026 | 0.008 | -0.063 | 0.053 | -0.037 | 0.079 | 0.012 | 0.032
13 | TSEN2 (UniProt Q8NCE0) | 0.306 (active) | 0.015 | 0.014 | -0.02 | -0.013 | 0.063 | 0.073 | 0.058 | 0.097 | 0.012
14 | UHRF1BP1 (UniProt Q6BDS2) | -0.068 | -0.039 | -0.012 | -0.011 | 0.043 | -0.043 | -0.009 | -0.035 | -0.022 | -0.012
15 | UBIAD1 (UniProt Q9Y5Z9) | -0.03 | 0.059 | 0.004 | 0.015 |  | 0.093 | 0.023 | 0.07 | 0.023 | 0.043
16 | VPS33B (UniProt Q9H267) | -0.05 | -0.037 | -0.015 | -0.02 | 0.032 | 0.069 | 0.088 | 0.087 | 0.111 | 0.029

Row | Target | log2 fold change [1] | log2 fold change [2] | log2 fold change [3] | log2 fold change [4] | log2 fold change (Nexturastat A) | log2 fold change [5] | log2 fold change (barasertib) | log2 fold change (vemurafenib) | log2 fold change [6] | log2 fold change (givinostat)
17 | TRIM44 (UniProt Q96DX7) | 0.059 | -0.055 | 0.06 | 0.015 |  | 0.042 | -0.035 | -0.005 | 0 | -0.026
18 | VRK1 (UniProt Q99986) | -0.089 | -0.121 | 0.096 | 0.063 | -0.085 | 0.072 | 0.075 | 0.122 | 0.108 | 0.046
19 | TXN2 (UniProt Q99757) | -0.05 | -0.018 | -0.009 | 0.036 | 0.093 | -0.048 | 0.009 | 0.006 | 0.095 | -0.046
20 | VPS72 isoform 2 (UniProt Q15906) | -0.051 | 0.196 | 0.05 |  | -0.17 | -0.028 | 0.001 | 0.025 | -0.042 | -0.014
21 | VPS37A (UniProt Q8NEZ2) | -0.015 | -0.171 | 0.019 | 0.001 | -0.048 | 0.054 | 0.076 | 0.128 | 0.014 | 0.14
22 | XPO1 (UniProt O14980) | 0.072 | -0.063 | 0.025 | 0.081 | -0.061 | 0.101 | 0.039 | 0.086 | -0.011 | 0.024
23 | VKORC1 (UniProt Q9BQB6) | 0.064 | -0.04 | 0.001 | -0.325 (active) |  | 0.117 | 0.048 | -0.023 | -0.017 | -0.006
24 | TMEM179B (UniProt Q7Z7N9) | -0.233 | -0.003 | 0.011 | 0.027 | 0.378 | 0.053 | 0.045 |  | -0.021 | -0.118
25 | UNC119B (UniProt A6NIH7) | 0.293 | -0.057 | 0.241 | -0.017 |  | -0.047 | -0.029 | 0.023 | -0.108 | 0.12
26 | UFL1 (UniProt O94874) | -0.009 | -0.089 | 0.011 | 0.048 | 0.091 | 0.089 | 0.031 | 0.083 | 0.043 | 0.08
27 | VWA8 (UniProt A3KMH1) | -0.07 | 0.042 | 0.023 | 0.019 | -0.059 | 0.011 | 0.022 | 0.034 | 0.032 | 0.025
28 | UBXN8 (UniProt O00124) | -0.029 | 0.169 | 0.023 |  | 0.334 | -0.024 | -0.218 | 0.089 |  | 
29 | UBE2Q1 (UniProt Q7Z7E8) | 0.093 | -0.041 | -0.003 | -0.037 | 0.008 | 0.114 | 0.068 | 0.011 | -0.031 | 0.022
30 | TOMM5 isoform 2 (UniProt Q8N4H5) | -0.009 | 0.367 | 0.005 | 0.084 | 0.025 | -0.011 | 0.03 | 0 | 0.141 | -0.029
31 | TSPAN13 (UniProt O95857) | 0.111 | -0.078 | 0.161 |  | -0.061 | -0.08 | -0.041 | 0.103 | -0.113 | -0.063
